Records with an inconclusive call do not appear. Active and inactive are the calls of the source. The call rests on the fitted dose curve; in most records, active means well fitted cell-killing curve with a large enough effect; inconclusive means small, poorly fitted or top-dose-only effect; inactive means flat fitted curve, though single readings scatter.

In PubChem BioAssay AID540362 (National Center for Advancing Translational Sciences (NCATS), 2011) one finds Potency data, which are given here for six compounds.

The test can be described thus: PC3M Cytotoxicity Assay for Compounds that Inhibit the Perinuclear Compartment. To be noted: PC3M-GFP viability, ATPLite luminescence, 24 h. The text has this:
The perinucleolar compartment (PNC) is a non-membrane-bound nuclear subdomain that is associated with but structurally distinct from the nucleolus. The PNC is a heritable trait, in which the number of PNCs per cell in daughter cells often mimics that of their mother cells. The PNC is heterogeneous in shape, is stable through interphase, disassembles during mitosis, and reassembles in early G1. The PNC is concentrated with newly synthesized RNA polymerase III (pol III) RNAs (MRP RNA, RNAse P H1 RNA, hY RNAs[hY1, 2, 5], Alu RNA, and SRP [7SL] RNA) and RNA binding proteins (nucleolin, PTB, CUG-BP, KSRP, Raver1, Raver2, and Rod). […] Extensive in vitro studies have shown that the PNC is unique to tumor cells and preferentially forms in tumor cells derived from solid tissues. Examination of cancer cell lines from various origins and malignant capacities has shown that PNC prevalence correlates with the malignancy of tumors and has the potential to be developed as a pan-cancer prognostic marker. […] Although the PNC is associated with a DNA locus and a handful of components have been identified, much remains to be investigated regarding the structure and function of the PNC and its mechanistic link to cancer. We have previously shown that PNC prevalence reduction is a valid strategy to identify compounds that can be used to study the structure and function of the PNC. It is necessary, however, to create a screening platform that is able to test a large number of compounds in an automated fashion. Here we report the development and robustness of an automated whole-cell phenotypic image-based screening assay that is capable of identifying such compounds. We conducted a followup assay to measure the effect of the lead candidates on cell health by measuring ATP levels (ATPLite). The highly metastatic PC3M-GFP reporter cell line was used in this study. NIH Chemical Genomics Center [NCGC] NIH Molecular Libraries Probe Centers Network [MLPCN] MLPCN Grant: MH082371-01A2 Assay Submitter (PI): Sui Huang, Northwestern University, Feinberg School of Medicine, Cell and Molecular Biology, Chicago, Illinois.
1. Cells at a density of 75-90% confluency in T175 flasks were harvested using 7 ml TrypLE Express cell dissociation reagent. After dissociation (5 minutes room temperature incubation) 10 ml of complete media was added to the TrypLE/cell suspension. The liquid was transferred to a 50 ml Conical tube and cells were pelleted at 1000 RPM for 5 min. Supernatant was removed and cells were resuspended to a final density of 150-200 cells/ul in complete media. 2. Cells were plated in 5 ul volume (2000 cells/well) into 1536 well White solid bottom plates and allowed to recover and adhere at 37 C in a humidified 5% CO2 incubator for 4 hours. 3. After 4 hour incubation, compound libraries (23 nl of […] in columns 5-48) were transferred to the plates in duplicate using a 1536 well pintool. Camptothecin positive control (59 uM final) was added to column 2 and 1:3 dilutions of camptothecin was added to column 3. DMSO negative controls were present in columns 1 and 4. 4. After a 24 hour incubation in the 37 C incubator, all wells were treated with 3 ul of ATPLite reagent using a multidrop combi dispenser (ThermoFisher). Bubbles that formed during dispensing were removed by spinning the plates for 1 minutre at 1500 RPM on a table top centrifuge. 5. Luminescencent signal was detected on a Viewlux CCD based imager (PerkinElmer) with a clear filter and a 30 second integration time. The PC3M cell line stably expressing the PTB-GFP was provided by Sui Huang of Northwestern University. The media and cell culture reagents were purchased from Invitrogen (Carlsbad, CA), ATPLite came from PerkinElmer.
A general note: ATP-based viability assays read luminescence as a measure of living cells.
Consider `N=c1c2c(-c3ccccc3)c(-c3ccccc3)n(Cc3ccccc3)c2ncn1CCCn1ccnc1`, for which the Potency is 19.9 µM (active).

With `CC(C)Cn1cnc2c(c(-c3ccccc3)c(-c3ccccc3)n2Cc2ccco2)c1=N`, the Potency is 19.9 µM (active).

As for `N=c1c2c(-c3ccccc3)c(-c3ccccc3)n(Cc3ccco3)c2ncn1CCO`, the Potency was 19.9 µM (active).

For the compound `N=c1c2c(-c3ccccc3)c(-c3ccccc3)n(Cc3ccco3)c2ncn1Cc1ccccc1`, the Potency is 19.9 µM (active).

As for `N=c1c2c(-c3ccccc3)c(-c3ccccc3)n(Cc3ccco3)c2ncn1CCCn1ccnc1`, the Potency is 25 µM (active).

As to `N=c1c2c(-c3ccccc3)c(-c3ccccc3)n(Cc3ccco3)c2ncn1Cc1ccco1`, the Potency is 19.9 µM (active).
